Screening results: PubChem, The Scripps Research Institute Molecular Screening Center
TEAD-YAP inh: TEAD-YAP interaction inhibition. 640,000 compounds, 1.4% hits. inhibition, % at 9.12 µM. HEK-TIYL cells, TEAD-Gal4/YAP UAS-luciferase luminescence; in the data active means inhibition above about 32%
MITF primary: blocks human microphthalmia-associated transcription factor. O75030. AlphaScreen MITF homodimerization, bead proximity signal. inhibition, % at 2.6 µM. 650,000 compounds, 0.91% hits; in the data active means inhibition above about 50%
GPR151 ag: human GPR151 activation; 650,000 compounds, 1% hits; activation, % at 11.2 µM; PathHunter beta-arrestin GPR151 cells, luminescence; Q8TDV0; in the data active means activation above about 4.9%
FBW7 act: human FBW7 E3 ligase activation, primary screen; normalized activity (activation), % at 26.1 µM; Q969H0; 650,000 compounds, 0.13% hits; AlphaScreen FBW7–phospho-cyclin E peptide binding, activator screen; in the data active means normalized activity above about 1.9%;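 further: purified mutant Fbw7 with reduced substrate affinity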
Target sequence (Q969H0 whole entry, looked up): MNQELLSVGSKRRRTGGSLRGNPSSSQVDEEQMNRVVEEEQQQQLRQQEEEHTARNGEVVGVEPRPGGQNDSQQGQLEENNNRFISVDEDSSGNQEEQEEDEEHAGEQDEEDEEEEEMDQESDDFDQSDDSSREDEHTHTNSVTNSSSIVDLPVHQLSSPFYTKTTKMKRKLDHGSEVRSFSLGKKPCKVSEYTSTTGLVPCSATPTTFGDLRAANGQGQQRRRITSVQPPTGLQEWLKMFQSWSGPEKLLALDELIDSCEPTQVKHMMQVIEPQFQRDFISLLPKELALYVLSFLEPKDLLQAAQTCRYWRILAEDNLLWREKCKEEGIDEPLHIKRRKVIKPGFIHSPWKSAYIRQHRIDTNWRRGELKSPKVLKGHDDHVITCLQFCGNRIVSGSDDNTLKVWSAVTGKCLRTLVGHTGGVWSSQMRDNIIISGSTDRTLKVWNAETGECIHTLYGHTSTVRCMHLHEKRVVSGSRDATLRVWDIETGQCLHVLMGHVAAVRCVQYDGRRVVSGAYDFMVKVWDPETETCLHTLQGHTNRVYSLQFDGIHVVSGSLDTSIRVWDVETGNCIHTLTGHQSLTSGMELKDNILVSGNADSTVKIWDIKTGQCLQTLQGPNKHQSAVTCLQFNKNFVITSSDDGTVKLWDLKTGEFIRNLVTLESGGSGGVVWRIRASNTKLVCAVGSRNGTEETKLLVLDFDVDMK
Of the large screens only hits and unclear results are named; the others gave an inactive call. A selection: hits, their analogues and other compounds. The true share with any hit is near 3.5%.

COc1cccc(N2C(=O)NC(=O)/C(=C/C=C/c3ccco3)C2=O)c1	none
CN(Cc1ccccc1)S(=O)(=O)c1cc(C(=O)Nc2ccc(Br)cc2)ccc1F	TEAD-YAP inh 41
Nc1c(Cl)cc(-n2c(=O)c3cc4c(=O)n(-c5cc(Cl)c(N)c(Br)c5)c(=O)c4cc3c2=O)cc1Br	none
O=C(O)CCCCCN1C(=O)/C(=C/c2cccc(O)c2)SC1=S	TEAD-YAP inh 44.5
CC(=O)Nc1nnc(SCC(=O)N2CCN(c3ccccc3)CC2)s1	none
COc1ccc(Nc2nc(-c3c(C)nc4ncccn34)cs2)cc1	TEAD-YAP inh 58
O=C(O)CCCNC(=O)Cc1ccccc1Cl	none
CC(C)NC(=O)CN1CCN(C(=O)c2ncoc2-c2ccc3ccccc3c2)CC1	none
COC(=O)c1[nH]c2ccccc2c1Cl	none
COc1cc(/C=N/O)ccc1OCc1ccccc1F	TEAD-YAP inh 37.6
CCCN1C(=O)c2ccc(C(=O)Nc3ccc(O)cc3)cc2C1=O	TEAD-YAP inh 38
C=CCNC(=S)NNc1nc(N2CCCC2)nc(N2CCCC2)n1	none
COc1ccc(C)cc1S(=O)(=O)Oc1cccc2cccnc12	none
CCOC(=O)c1c(NC(=O)/C=C\C(=O)O)sc2c1CCC(CC)C2 (configuration not stated)	TEAD-YAP inh 43
COc1cccc(-c2cn3cc(-c4ccc(F)cc4)nc3n2C)c1	TEAD-YAP inh 70.4
N#Cc1ccc(CSc2ncn[nH]2)cc1	none
O=C(OC(c1ccccc1)c1nccc2ccccc12)c1ccc(F)cc1 (configuration not stated)	TEAD-YAP inh 52.2
Nc1nc(Nc2ccc(N3CCOCC3)cc2)cc(Nc2ccncn2)n1	none
Cn1c(-c2ccccc2)cnc1NC(=O)c1ccccc1	TEAD-YAP inh 57
Clc1cccc(-c2cnn3c(NCc4ccco4)ccnc23)c1	FBW7 act 2.0
c1ccc(-n2cnc3c(Nc4ccc(N5CCOCC5)cc4)nc(Nc4ccc(-n5ccnc5)cc4)nc32)cc1	TEAD-YAP inh 41
Cc1sc2ccccc2[n+]1CCO	none
COc1ccc2cc3c(N)nn(C(=O)c4ccccc4Cl)c3nc2c1	TEAD-YAP inh 45
NC(=O)c1ccccc1NC(=O)c1ccc(CN2CCOCC2)cc1	TEAD-YAP inh 36
Cc1ccc(S(=O)(=O)NCCCNc2ccc([N+](=O)[O-])cc2Cl)cc1	none
CC(C)(C)NC(=O)c1cc(-c2ccco2)[nH]n1	none
COc1ccc(-n2nc3c(c2NC(=O)c2cc([N+](=O)[O-])ccc2Cl)CS(=O)(=O)C3)cc1	TEAD-YAP inh 73
CCc1cc(-c2onc(C)c2-c2ccc(OC)cc2)c(O)cc1OC	TEAD-YAP inh 45
C/C=C/COC(=O)C1=C(C)NC(=O)NC1c1ccc(Cl)cc1Cl (configuration not stated)	TEAD-YAP inh 64
O=C(O)c1ccc(Nc2nc(-c3ccc(O)c(O)c3)cs2)cc1	MITF primary 92
O=C(Cn1nnc2ccccc21)N/N=C/c1cc([N+](=O)[O-])ccc1O	MITF primary 73
O=C1c2ccccc2C(=O)N1N1C(=O)c2cccc3c([N+](=O)[O-])ccc(c23)C1=O	none
CCN(CC)C(=O)C1CCCN(C(=O)c2cc(COc3ccc4ncccc4c3)on2)C1 (configuration not stated)	none
c1ccc(Nc2cc(-c3ccnc(Nc4ccccc4)c3)ccn2)cc1	TEAD-YAP inh 38
CC1CCN(C2=NC(=O)/C(=C/c3ccccc3F)S2)CC1	TEAD-YAP inh 54
Cn1cc(-c2cccc3cnc(Nc4ccc(-n5cnc(N6CCOCC6)n5)cc4)nc23)cn1	none
Cc1nnnn1/C(=C\c1ccccc1)C(=O)N[C@H](c1nc2ccccc2[nH]1)C(C)C	TEAD-YAP inh 49
CCCC(=O)NC(c1ccc(OC)cc1)c1cc([N+](=O)[O-])c2cccnc2c1O (configuration not stated)	none
CC(=O)NC(c1ccccc1)c1cc(Cl)c2cccnc2c1O (configuration not stated)	TEAD-YAP inh 76, MITF primary 63
Cc1ccc(Cc2cnc(NC(=O)CCc3ccc(C)o3)s2)cc1	TEAD-YAP inh 66.9
Cc1ccc(NC(=O)/C(=C/c2cccc([N+](=O)[O-])c2)NC(=O)c2ccccc2Br)cc1	none
Cn1cnnc1-c1ccc(Nc2ncc(F)c(-c3ccccc3)n2)cc1	TEAD-YAP inh 41
COc1ccc(CN2Cc3cc(C)ccc3OC(C)C2)cc1O (configuration not stated)	TEAD-YAP inh 54.5
O=C(Oc1ccccc1Br)c1cc([N+](=O)[O-])cc([N+](=O)[O-])c1	none
Cc1cccc(NC(=O)CSc2nc(C)cc(C(F)(F)F)c2C#N)n1	TEAD-YAP inh 87.7
COc1ccccc1N1CCN(C2CCCN(C3CCCC3)C2)CC1 (configuration not stated)	none
O=C1c2ccccc2C(=O)c2c(O)c(O)cc(O)c21	none
COc1cc(/C=C2\SC(=O)N(Cc3ccccc3)C2=O)cc([N+](=O)[O-])c1O	none
OCCNc1cc(Nc2ccncn2)ncn1	none
CC(N)(Cc1ccc(O)c(O)c1)C(=O)O (configuration not stated)	MITF primary 56
Cc1cc(OCCCNCCO)ccc1C(C)C	TEAD-YAP inh 64
O=C(CCC1CCCC1)NCc1ccc(F)cc1	none
COC(=O)/C(=C/c1ccc(OC(F)F)cc1)NC(=O)c1ccccc1F	none
COc1cccc(-c2nc(-c3ccc([N+](=O)[O-])cc3)no2)c1	none
C=CCn1c(C)cc(C(=O)COC(=O)c2cccc(O)c2)c1C	TEAD-YAP inh 87
CC(=O)N[C@@H](Cc1cccc(C)c1)c1nc2ncc(-c3ccncc3)cc2[nH]1	TEAD-YAP inh 46
Cc1ccccc1Nc1nc(Cl)nc(Nc2ccccc2C)n1	TEAD-YAP inh 45
Nc1ccccc1C(=O)NNc1ccc([N+](=O)[O-])cc1[N+](=O)[O-]	none
COc1cccc(/C=N/NC(=O)COc2cc(C)ccc2C(C)C)c1O	TEAD-YAP inh 57
OC(COc1ccccc1)CN1C2=NCCN2c2ccccc21 (configuration not stated)	none
O=C(Nc1ccc2c(c1)CN(C(=O)C#Cc1ccccc1)CC2)C1CCCO1 (configuration not stated)	TEAD-YAP inh 61
O=C(NCCNC(=O)c1ccn[nH]1)c1ccn[nH]1	none
Nc1ccc(O)c2c1C(=O)c1c(cccc1[N+](=O)[O-])C2=O	MITF primary 88
COc1ccc(/C=C2/SC(=S)N(N)C2=O)cc1OC	none
O=C(c1cc2c(s1)CCC2)N1CCC(c2ccncc2)CC1	TEAD-YAP inh 33
c1cc(CN2CCc3nncn3CC2)c2cccnc2c1	none
COc1ccc(/C=N/NC(=O)CNC(=O)c2ccccc2Br)cc1	none
CCCNC1=C(N(C(C)=O)c2cccc(F)c2)C(=O)c2ccccc2C1=O	TEAD-YAP inh 93.3
CCCCCCCc1c2c(C)c(C(=O)OCC)nc-2cc2n1C(C)C(C)=C2C (configuration not stated)	none
Cc1ccc(S(=O)(=O)N2CCN(c3ccc([N+](=O)[O-])cc3F)CC2C)cc1 (configuration not stated)	none
COc1cc(Nc2nc3c(NCCc4ccc(O)cc4)ncnc3n2C(C)C)cc(OC)c1OC	TEAD-YAP inh 32
COc1ccccc1-c1cc(C(=O)N/N=C\c2ccccc2)[nH]n1	none
c1ccc(CCNc2nccn3c(-c4ccsc4)cnc23)nc1	TEAD-YAP inh 50
Cc1noc(C)c1-c1nc(Nc2ccccc2)c2ncn(C3CCCCC3)c2n1	TEAD-YAP inh 75
